In PubChem BioAssay AID588358 (NMMLSC, 2011):
About 1,500 (0.48%) of roughly 310,000 compounds were called active.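 How the source made its calls: active means binding more than 3 SD below its plate's average and above zero; inconclusive means below that plate limit but binding exactly zero; inactive means the rest.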 Only a selection was taken, and actives are over-represented in it overall.

Each compound was assayed against Desmoglein-3 (Homo sapiens) (UniProt P32926) (assay: inhibitors of pemphigus antibody binding to DSG3, primary screen, biochemical, bead-based, flow cytometry, scFv-GFP (AID 588358;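 further: hits lower antibody fragment binding to DSG3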)). Settings: DSG3-coupled beads, scFv-anti-DSG3-GFP binding, at 10 µM, active compounds read low.
Sequence of Desmoglein-3 (Homo sapiens) (P32926 whole entry, looked up, the tested form may be a part): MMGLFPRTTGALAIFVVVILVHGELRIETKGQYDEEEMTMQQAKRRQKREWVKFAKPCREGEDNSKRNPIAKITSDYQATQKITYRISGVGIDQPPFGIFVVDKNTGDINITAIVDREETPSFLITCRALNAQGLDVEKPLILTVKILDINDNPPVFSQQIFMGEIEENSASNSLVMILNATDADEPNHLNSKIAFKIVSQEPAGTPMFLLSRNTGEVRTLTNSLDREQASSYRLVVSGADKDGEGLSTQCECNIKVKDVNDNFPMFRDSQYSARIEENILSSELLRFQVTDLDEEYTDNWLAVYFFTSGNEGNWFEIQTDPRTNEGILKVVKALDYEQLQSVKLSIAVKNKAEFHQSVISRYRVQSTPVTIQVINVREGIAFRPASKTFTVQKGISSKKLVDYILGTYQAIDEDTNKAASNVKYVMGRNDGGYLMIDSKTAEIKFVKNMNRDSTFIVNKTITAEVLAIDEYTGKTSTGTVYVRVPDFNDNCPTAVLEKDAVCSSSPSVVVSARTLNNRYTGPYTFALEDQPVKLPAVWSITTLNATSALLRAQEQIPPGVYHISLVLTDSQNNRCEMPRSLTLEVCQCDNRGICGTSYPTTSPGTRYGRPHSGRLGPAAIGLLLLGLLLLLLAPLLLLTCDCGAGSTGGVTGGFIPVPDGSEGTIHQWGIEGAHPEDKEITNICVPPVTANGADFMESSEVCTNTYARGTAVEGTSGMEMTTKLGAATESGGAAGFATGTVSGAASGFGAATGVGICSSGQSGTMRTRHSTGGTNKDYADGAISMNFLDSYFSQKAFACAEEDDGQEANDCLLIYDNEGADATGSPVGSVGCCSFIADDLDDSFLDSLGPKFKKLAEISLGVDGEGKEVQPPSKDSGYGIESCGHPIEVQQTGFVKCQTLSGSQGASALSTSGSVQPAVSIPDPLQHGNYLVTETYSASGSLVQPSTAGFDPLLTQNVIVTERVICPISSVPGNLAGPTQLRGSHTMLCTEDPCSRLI

| Structure (SMILES) | binding (percent of control) |
| --- | --- |
| CN(C)c1cc[n+](Cc2ccccc2)cc1 | 99.9% (inactive) |
| COc1cccc(NC(=O)CN(C)C(=O)c2cc(Cl)nc3ccccc23)c1 | 80.8% (active) |
| C[C@H](CO)N1C[C@H](C)[C@H](CN(C)C(=O)c2ccncc2)OCc2ccccc2-c2c(n(C)c3ccccc23)C1=O | 103% (inactive) |
| CCc1cccc(CC)c1NC(=S)NCc1ccc2[nH]c(C)cc2c1 | 78.1% (inactive) |
| O=C(CSc1ccc([N+](=O)[O-])cn1)Nc1ccc(N2CCOCC2)cc1 | 96.9% (inactive) |
| COc1cc(C)c(CN2CCN(C(=O)CCC(=O)c3ccc(C)s3)CC2)cc1OC | 98.2% (inactive) |
| O=Nc1c(O)cc(O)c2ccccc12 | 104% (inactive) |
| N#CCCN(C(=O)Nc1ccc(Cl)c(Cl)c1)C1CCCCC1 | 105% (inactive) |
| COc1ccc(-n2cc(CN(C)Cc3n[nH]c(=O)[nH]3)c(-c3cccc(F)c3)n2)cc1 | 103% (inactive) |
| Cc1nc(-c2ccc(Cl)cc2)sc1C(=O)NN | 110% (inactive) |
| COc1ccc(C(C)(C)C)cc1NC(=O)CN(C)C1=NS(=O)(=O)c2ccccc21 | 104% (inactive) |
| COc1ccc(OC)c(C(=O)NC2CCCc3c2cnn3-c2cc(C)cc(C)c2)c1 (stereo unspecified) | 96.8% (inactive) |
| COc1cc(C(=O)N2CCOC23CCN(Cc2ccccc2)CC3)cc(OC)c1OC | 108% (inactive) |
| COc1ccc(NC(=O)C2CCC(CNC(=O)[C@@H]3Cc4ccccc4CN3)CC2)cc1 (stereo partly specified) | 104% (inactive) |
| Cc1ccc(Oc2cnn(-c3ccccc3)c(=O)c2Br)cc1 | 117% (inactive) |
| CC1(c2cccc(Br)c2)NC(=O)N(CC(=O)NCCC2=CCCCC2)C1=O (stereo unspecified) | 99.5% (inactive) |
| C=CCn1nc(C(=O)OCC)cc1-c1sc(NC(=O)c2ccccc2)nc1C | 102% (inactive) |
| COc1ccc(N(CC(=O)NCCSCc2cccc(Cl)c2)S(C)(=O)=O)cc1 | 104% (inactive) |
| Cc1ccc(CCNC(=O)CN2C(=O)CSc3ccc(S(=O)(=O)N4CCOCC4)cc32)cc1 | 100% (inactive) |
| O=C(CSc1ccc(-c2ccc(-n3cccn3)cc2)nn1)Nc1ccc([N+](=O)[O-])cc1 | 89.5% (active) |
| O=C(Cn1nnc(-c2ccccc2)n1)NC(=O)NC1CCCC1 | 102% (inactive) |
| COc1ccc(-c2nc(CS(=O)CC(=O)NCc3ccccc3)c(C)o2)cc1OC (stereo unspecified) | 97.4% (inactive) |
| CSc1ncccc1C(=O)N1CCCC(Nc2ccc(F)c(F)c2)C1 (stereo unspecified) | 104% (inactive) |
| C[C@H]1NS(=O)(=O)c2cc(Cl)ccc2O[C@@H]1c1ccccc1 | 98.4% (inactive) |

| Structure (SMILES) | binding (percent of control) |
| --- | --- |
| C=CC1=C(C(=O)O)N2C(=O)[C@@H](NC(=O)/C(=N/OCC(=O)O)c3csc(N)n3)[C@H]2SC1 | 68.8% (inactive) |
| CCN1C(=O)[C@H]2[C@@H](c3ccc(C(F)(F)F)cc3)N[C@]3(CCCN(Cc4ccc(Br)cc4)C3=O)[C@H]2C1=O | 111% (inactive) |
| O=C1Nc2ccc(Br)cc2/C1=N/N=C/C1=C(N2CCOCC2)C(=C\c2ccccc2)/CC1 | 38.1% (active) |
| COc1ccc(Cl)cc1NC(=O)CN(C)C(=O)c1cn(-c2ccccc2)nc1-c1cccs1 | 112% (inactive) |
| Cc1cccc(C(=O)OCC(=O)Nc2sccc2C(N)=O)c1C | 104% (inactive) |
| Cc1ccc(NC(=O)N2CCSc3ccccc32)cc1 | 63% (active) |
| Cc1ccc(OCCNC(=O)CCNS(=O)(=O)c2ccc(Br)cc2)cc1 | 107% (inactive) |
| O=C(O)c1ccc(NN=CC2=C(N3CCOCC3)/C(=C/c3ccccc3)CC2)cc1 | 109% (inactive) |
| CCOc1ccccc1Nc1ccc2nonc2c1[N+](=O)[O-] | 96.1% (inactive) |
| Cc1ccc(-c2nn(-c3ccccc3)cc2/C=C2\SC(=S)N(CCCCCC(=O)O)C2=O)o1 | 93.2% (inactive) |
| Cc1csc(SCC(=O)Nc2ccc(C)c(S(=O)(=O)N(C)C)c2)n1 | 100% (inactive) |
| COc1cccc(C(=O)Nc2nnc(S(=O)(=O)N3CCCCC3)s2)c1 | 99.3% (inactive) |
| CC1CCCC(NC(=O)COC(=O)c2ccccc2C(=O)N(C)C2CCCCC2)C1C (stereo unspecified) | 98.5% (inactive) |
| CCN1CCCC1CNC(=O)c1ccc2c(c1)NC(=O)/C(=C\c1ccccc1F)S2 (stereo unspecified) | 94.9% (inactive) |
| CC(=O)c1c(C)n(-c2ccc(N(C)C)cc2)c2ccc(OCC(N)=O)cc12 | 96.5% (inactive) |
| O=C(c1cc(-c2ccc(O)cc2)on1)N1CCOCC1 | 104% (inactive) |
| O=C(NCc1nnnn1-c1ccc(Cl)cc1)c1ccc([N+](=O)[O-])o1 | 98.8% (inactive) |
| O=C(CC(CC(=O)c1ccccc1)c1ccco1)c1ccccc1 | 99.4% (inactive) |
| CCOc1ccc(CNC(=O)CCC(=O)N2CCSc3ccccc32)cc1 | 102% (inactive) |
| COc1ccc(-c2nc(CS(=O)CC(=O)NCc3ccccn3)c(C)o2)cc1 (stereo unspecified) | 17.1% (active) |
| COc1ccc(CCNC(=O)/C(C#N)=C2\N=C(NC(=O)c3cccs3)c3ccccc32)cc1 | 81.2% (active) |
| Cc1cccc(NC(=O)c2sc3nc(N4CCOCC4)c4c(c3c2N)CCCC4)c1 | 94.3% (inactive) |
| Cc1onc(-c2ccccc2)c1-c1nnc(COC(=O)c2ccc(N(C)C)cc2)o1 | 109% (inactive) |
| CCCc1ccc(S(=O)(=O)N2CCN(C(=O)c3cc(C)on3)CC2)cc1 | 96.3% (inactive) |

| Structure (SMILES) | binding (percent of control) |
| --- | --- |
| Nc1ccc2nc3c(=O)[nH]c(=S)[nH]c3nc2c1 | 19% (active) |
| Cc1cc2nc3c(=O)n(Cc4ccccc4)c(=O)[nH]c3nc2cc1N | 99.2% (inactive) |
| Cc1cc(C)c2cc(C#N)c(N3CCNCC3)nc2c1 | 105% (inactive) |
| O=S(=O)(c1ccccc1)c1nc(-c2ccccc2F)oc1NCc1cccnc1 | 91.8% (active) |
| O=C(Cc1ccc([N+](=O)[O-])cc1)NCCS(=O)(=O)N1CCN(c2ccccc2)CC1 | 97.2% (inactive) |
| CN(C)C(CNC(=O)c1cccc(S(=O)(=O)N2CCc3ccccc3C2)c1)c1ccccc1 (stereo unspecified) | 97.5% (inactive) |
| Cc1ccc(S(=O)(=O)N2CCOCC2)cc1NC(=O)c1ccncc1 | 96.3% (inactive) |
| Cc1ccc(/C=N/NC(=O)c2cc3ccccc3cc2O)o1 | 111% (inactive) |
| Cc1cccc(N2CCN(S(=O)(=O)c3ccc(-c4cc(C)no4)s3)CC2C)c1 (stereo unspecified) | 96.5% (inactive) |
| Cc1cc2cc(CNC(=O)c3cccs3)ccc2[nH]1 | 80.6% (active) |
| C[C@@H]1CN([C@@H](C)CO)C(=O)c2cc(Br)cnc2O[C@H]1CN(C)Cc1ccc(-c2ccccc2)cc1 | 101% (inactive) |
| O=S(=O)(c1cccc(C(F)(F)F)c1)N1c2ccccc2-n2cccc2C1c1cccnc1 (stereo unspecified) | 99.9% (inactive) |
| O=C(CSc1ccccn1)N1CCN(S(=O)(=O)c2ccc(Cl)cc2)CC1 | 96.2% (inactive) |
| O=[N+]([O-])c1c(NCCO)cc(Sc2nc3ccccc3s2)c2nonc12 | 83.3% (active) |
| C=CCOc1cccc(C2C(C(=O)c3ccc(C)o3)=C(O)C(=O)N2CCN2CCOCC2)c1 (stereo unspecified) | 102% (inactive) |
| CN(C(=O)COC(=O)c1cc(-c2ccco2)nc2ccccc12)C1CCS(=O)(=O)C1 (stereo unspecified) | 59.4% (active) |
| c1ccc(CNCc2ccc(CNCc3ccccc3)cc2)cc1 | 102% (inactive) |
| N#CCCN(C(=S)Nc1ccc(Cl)c(Cl)c1)C1CCCCC1 | 105% (inactive) |
| CCOC(=O)c1c(S(=O)(=O)NCC(=O)Nc2ccc(C)cc2)c(C)n(C)c1C | 97.8% (inactive) |
| COc1ccc(N2C(=O)CC(SC(C)C)C2=O)cc1 (stereo unspecified) | 68% (active) |
| COc1ccc(C(=O)CCC(=O)Nc2ccc(Cl)cc2)cc1 | 102% (inactive) |
| COc1cc(/C=C2\SC(=S)N(Nc3ncc(C(F)(F)F)cc3Cl)C2=O)cc(OC)c1OC | 87.8% (active) |
| COc1cccc(NC(=O)Nc2ccc(F)cc2)c1 | 99.8% (inactive) |
| COc1ccc(-c2csc(Cc3nc(O)cs3)n2)cc1 | 8.21% (active) |

| Structure (SMILES) | binding (percent of control) |
| --- | --- |
| C=CC1=C(C(=O)O)N2C(=O)[C@@H](NC(=O)/C(=N\OCC(=O)O)c3csc(N)n3)[C@H]2SC1 | 71% (active) |
| CCOc1cc(N2CCOCC2)c(OCC)cc1NC(=O)COc1cccc(Cl)c1 | 96.8% (inactive) |
| COC(=O)Cn1c(=NC(=O)CSCC(=O)Nc2cc(C)on2)sc2ccccc21 | 82.3% (inactive) |
| Cc1cccc(OCCNC(=O)CSc2ccc(C(F)(F)F)cc2[N+](=O)[O-])c1 | 114% (inactive) |
| COc1ccc(N2C(=O)CC(Sc3n[nH]c(-c4ccc(C)cc4)n3)C2=O)cc1 (stereo unspecified) | 85.3% (inactive) |
| CN(c1ccccc1)S(=O)(=O)c1ccc(C(=O)NCc2cccnc2)cc1 | 97.8% (inactive) |
| O=C(c1ccc(N2CCCC2=O)cc1)N1CCN(c2ccc(C(F)(F)F)cc2[N+](=O)[O-])CC1 | 99% (inactive) |
| CN(C)C(CNC(=O)c1cc(Br)c(Br)s1)c1ccco1 (stereo unspecified) | 99.7% (inactive) |
| CC(C)CCC(=O)Nc1cc(S(=O)(=O)N2CCOCC2)ccc1N1CCCC1 | 104% (inactive) |
| CCCCCCn1c(=O)n2n(c1=O)C[C@]1(OC(=O)NCc3ccc(OC)c(OC)c3)CN(S(=O)(=O)c3ccc(C)cc3)C[C@]1(O)C2 | 108% (inactive) |
| O=C(COc1ccc(Cl)cc1)N1CCN(S(=O)(=O)c2ccc(Cl)cc2)CC1 | 66.4% (active) |
| FC(F)(F)C1CCCN(c2nsc3ccccc23)C1 (stereo unspecified) | 59.3% (active) |
| C[C@@H]1CN([C@H](C)CO)S(=O)(=O)c2ccc(C#CC3CCCCC3)cc2O[C@H]1CN(C)C(=O)Cc1ccncc1 | 123% (inactive) |
| Cc1ccc(C(=O)NC(C)C(c2cccs2)N2CCOCC2)cc1C (stereo unspecified) | 92.7% (inactive) |
| Cc1cc(C)c([N+](=O)[O-])cc1-c1ccc(/C=N/NC(=O)c2nonc2N)o1 | 87.1% (active) |
| CN(C)S(=O)(=O)c1cccc(-c2nn(-c3ccccc3)cc2/C=C2\SC(=S)N(CC(=O)O)C2=O)c1 | 34.1% (active) |
| Cc1ccc(NC(=O)c2cc3ccccc3o2)cc1 | 110% (inactive) |
| O=C(N/N=C\c1cccnc1)c1cc(-c2ccccc2)nc2c(Cl)cccc12 | 111% (inactive) |
| Clc1cccc(N=C2NN=C(c3ccc4c(c3)OCCO4)CS2)c1 | 97.3% (inactive) |
| Cc1cc(-c2ccc(S(=O)(=O)N3CCN(c4cccc(C(F)(F)F)c4)CC3)s2)on1 | 80% (inactive) |
| COc1ccc(S(=O)(=O)N2CCC(C(=O)NCCC(=O)NCCc3cccc(F)c3)CC2)cc1 | 99% (inactive) |
| COc1cccc(/C=N/NC(=O)C(=O)N2CCCC2)c1 | 102% (inactive) |
| O=S1(=O)CCN(C2CCCCCCCCCCC2)CC1 | 96.7% (inactive) |
| COc1ncnc2c1ncn2CCCNCCN1CCOCC1 | 98% (inactive) |
